Values joined by “and” are separate entries in the source; they are usually repeats but may differ in a detail not shown here. Identical values can stand only once. Records with an inconclusive call do not appear. A structure can be active in one record and inactive in another. Active and inactive are the calls of the source. The calls were made as follows: active = hit-call score of the fitted dose curve at least 0.9, where 1 is the maximum; inconclusive = response in the unintended direction; inactive = score below 0.9.
Assays:
[1] = biological target: Estrogen receptor beta (Homo sapiens) (UniProt Q92731); test: ATG_hERb_XSP2: Attagene TRANS-FACTORIAL Multi-Species (XSP2) HepG2 Assay for human Estrogen Receptor (ERb) (AID 2283813);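 also: actives raise reporter mRNA above DMSO so AC50 reflects agonist induction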
Chain of Estrogen receptor beta (Homo sapiens) (Q92731 whole entry, looked up, the tested form may be a part): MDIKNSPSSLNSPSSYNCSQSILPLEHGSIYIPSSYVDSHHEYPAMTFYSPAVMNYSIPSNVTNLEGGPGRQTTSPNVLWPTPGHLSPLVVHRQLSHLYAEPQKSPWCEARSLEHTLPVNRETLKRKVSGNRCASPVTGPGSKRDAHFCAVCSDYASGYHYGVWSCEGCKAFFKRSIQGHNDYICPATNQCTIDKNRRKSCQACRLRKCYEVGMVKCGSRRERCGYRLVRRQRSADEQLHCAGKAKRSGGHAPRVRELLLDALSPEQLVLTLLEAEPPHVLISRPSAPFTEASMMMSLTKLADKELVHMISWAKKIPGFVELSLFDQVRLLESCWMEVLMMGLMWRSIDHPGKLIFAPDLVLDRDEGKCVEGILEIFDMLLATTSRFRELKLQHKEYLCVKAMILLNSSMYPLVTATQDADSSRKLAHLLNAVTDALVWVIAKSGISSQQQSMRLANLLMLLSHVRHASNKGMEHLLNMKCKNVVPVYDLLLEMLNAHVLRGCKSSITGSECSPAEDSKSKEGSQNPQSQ
How it was run: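 HepG2 cells transiently transfected with GAL4-UAS reporter units and chimeric human ERb-Gal4, 24 h exposure. Reporter mRNA quantified by RT-PCR with FAM labelling, HpaI digestion and capillary electrophoresis; gain of signal versus DMSO.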

[2] = biological target: zebrafish Estrogen Receptor (ER1), esr1 (gene 259252) (UniProt P57717); test: ATG_zfER1_XSP2: Attagene TRANS-FACTORIAL Multi-Species (XSP2) HepG2 Assay for zebrafish Estrogen Receptor (ER1) (AID 2283816)
Chain of zebrafish Estrogen Receptor (ER1), esr1 (gene 259252) (P57717 whole entry, looked up, the tested form may be a part): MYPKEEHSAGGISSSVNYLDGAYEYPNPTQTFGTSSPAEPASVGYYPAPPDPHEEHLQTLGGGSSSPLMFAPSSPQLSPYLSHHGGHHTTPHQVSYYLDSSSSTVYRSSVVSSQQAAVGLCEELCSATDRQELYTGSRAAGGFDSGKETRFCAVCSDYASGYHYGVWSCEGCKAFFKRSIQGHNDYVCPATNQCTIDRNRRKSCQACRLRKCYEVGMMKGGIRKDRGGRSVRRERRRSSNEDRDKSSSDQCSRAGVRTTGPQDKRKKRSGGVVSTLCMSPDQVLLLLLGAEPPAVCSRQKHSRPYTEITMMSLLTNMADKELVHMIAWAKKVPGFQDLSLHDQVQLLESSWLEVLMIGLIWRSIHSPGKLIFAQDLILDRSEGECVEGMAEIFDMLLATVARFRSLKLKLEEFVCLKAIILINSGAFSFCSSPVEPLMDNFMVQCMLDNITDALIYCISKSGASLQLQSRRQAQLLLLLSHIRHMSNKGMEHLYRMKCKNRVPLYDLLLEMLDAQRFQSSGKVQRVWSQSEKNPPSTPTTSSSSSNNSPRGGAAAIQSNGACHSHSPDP
How it was run: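 HepG2 cells transiently transfected with a GAL4-UAS reporter and a chimeric zebrafish ER1-Gal4 construct, dosed 24 h. Reporter mRNA quantified by RT-PCR, labelling, HpaI digestion and capillary electrophoresis, relative to DMSO.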

[3] = biological target: chicken Estrogen Receptor (ERa), ESR1 (gene 396099) (UniProt P06212); test: ATG_chERa_XSP2: Attagene TRANS-FACTORIAL Multi-Species (XSP2) HepG2 Assay for chicken Estrogen Receptor (ERa) (AID 2283817);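 also: actives raise reporter signal above DMSO so AC50 reflects ER activation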
Chain of chicken Estrogen Receptor (ERa), ESR1 (gene 396099) (P06212 whole entry, looked up, the tested form may be a part): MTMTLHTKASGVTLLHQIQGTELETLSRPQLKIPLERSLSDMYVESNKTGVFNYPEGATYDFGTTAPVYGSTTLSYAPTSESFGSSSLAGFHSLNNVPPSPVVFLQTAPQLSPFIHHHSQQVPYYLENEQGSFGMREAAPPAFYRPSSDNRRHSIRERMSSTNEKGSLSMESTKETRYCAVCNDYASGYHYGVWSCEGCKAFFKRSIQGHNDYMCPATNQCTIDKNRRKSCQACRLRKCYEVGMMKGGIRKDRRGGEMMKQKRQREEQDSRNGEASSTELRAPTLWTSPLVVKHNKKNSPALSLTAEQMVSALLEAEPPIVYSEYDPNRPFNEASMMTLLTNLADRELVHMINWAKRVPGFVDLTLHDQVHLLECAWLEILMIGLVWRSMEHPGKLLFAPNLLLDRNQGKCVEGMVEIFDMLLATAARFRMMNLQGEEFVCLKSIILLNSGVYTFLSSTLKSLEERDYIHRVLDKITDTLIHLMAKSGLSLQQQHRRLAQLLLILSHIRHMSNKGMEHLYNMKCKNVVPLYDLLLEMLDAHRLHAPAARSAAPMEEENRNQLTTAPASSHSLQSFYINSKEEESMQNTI
How it was run: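 HepG2 cells transiently transfected with multiplexed GAL4-UAS reporter units expressing chimeric chicken ERa-Gal4; 24 h compound exposure. Reporter mRNA measured by RT-PCR with 6-FAM labelling, HpaI digestion and capillary electrophoresis; gain-of-signal fitted versus DMSO.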

[4] = test system: zebrafish Estrogen Receptor (ER2a), gene 317734; test: ATG_zfER2a_XSP2: Attagene TRANS-FACTORIAL Multi-Species (XSP2) HepG2 Assay for zebrafish Estrogen Receptor (ER2a) (AID 2283818);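 also: hits raise reporter mRNA so AC50 reflects activation of zebrafish ER2a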
How it was run: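 HepG2 cells transiently transfected with GAL4-UAS reporter units and chimeric zebrafish ER2a-Gal4, exposed 24 h; medium contains 3 nM 6-alpha-fluorotestosterone and 1.5 nM norgestrel. Reporter mRNA quantified by RT-PCR, HpaI digestion, capillary electrophoresis; gain versus DMSO.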

[5] = test system: frog Estrogen Receptor (ER), gene 398734; test: ATG_frER1_XSP2: Attagene TRANS-FACTORIAL Multi-Species (XSP2) HepG2 Assay for frog Estrogen Receptor (ER) (AID 2283821);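 also: hits raise reporter mRNA above DMSO baseline so potency means agonist or activator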
How it was run: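 HepG2, transient MRTU transfection, chimeric NR-GAL4/UAS reporters; 24 h compound exposure, 24-well. Readout: reporter mRNA via RT-PCR + capillary electrophoresis, fluorescence. Positive fit vs DMSO baseline.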

[6] = test system: zebrafish Estrogen Receptor (ER2b), gene 317733; test: ATG_zfER2b_XSP2: Attagene TRANS-FACTORIAL Multi-Species (XSP2) HepG2 Assay for zebrafish Estrogen Receptor (ER2b) (AID 2283823);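 also: fitted upward as reporter gain over DMSO so potency reflects activation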
How it was run: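 In this multiplexed trans-activation format, HepG2 cells expressing exogenous NR-Gal4 fusions drive GAL4-UAS reporters. Exposure lasts 24 h, and reporter mRNA induction is read by RT-PCR with capillary electrophoresis detection.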

[7] = biological target: GAL4 Transcription Factor (Internal Marker), GAL4 (gene 855828) (UniProt P04386); test: ATG_GAL4_XSP2: Attagene TRANS-FACTORIAL Multi-Species (XSP2) HepG2 Assay for GAL4 Transcription Factor (Internal Marker) (AID 2283814);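 also: GAL4 reporter mRNA background control in MRTU transfected cells not a receptor target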
Chain of GAL4 Transcription Factor (Internal Marker), GAL4 (gene 855828) (P04386 whole entry, looked up, the tested form may be a part): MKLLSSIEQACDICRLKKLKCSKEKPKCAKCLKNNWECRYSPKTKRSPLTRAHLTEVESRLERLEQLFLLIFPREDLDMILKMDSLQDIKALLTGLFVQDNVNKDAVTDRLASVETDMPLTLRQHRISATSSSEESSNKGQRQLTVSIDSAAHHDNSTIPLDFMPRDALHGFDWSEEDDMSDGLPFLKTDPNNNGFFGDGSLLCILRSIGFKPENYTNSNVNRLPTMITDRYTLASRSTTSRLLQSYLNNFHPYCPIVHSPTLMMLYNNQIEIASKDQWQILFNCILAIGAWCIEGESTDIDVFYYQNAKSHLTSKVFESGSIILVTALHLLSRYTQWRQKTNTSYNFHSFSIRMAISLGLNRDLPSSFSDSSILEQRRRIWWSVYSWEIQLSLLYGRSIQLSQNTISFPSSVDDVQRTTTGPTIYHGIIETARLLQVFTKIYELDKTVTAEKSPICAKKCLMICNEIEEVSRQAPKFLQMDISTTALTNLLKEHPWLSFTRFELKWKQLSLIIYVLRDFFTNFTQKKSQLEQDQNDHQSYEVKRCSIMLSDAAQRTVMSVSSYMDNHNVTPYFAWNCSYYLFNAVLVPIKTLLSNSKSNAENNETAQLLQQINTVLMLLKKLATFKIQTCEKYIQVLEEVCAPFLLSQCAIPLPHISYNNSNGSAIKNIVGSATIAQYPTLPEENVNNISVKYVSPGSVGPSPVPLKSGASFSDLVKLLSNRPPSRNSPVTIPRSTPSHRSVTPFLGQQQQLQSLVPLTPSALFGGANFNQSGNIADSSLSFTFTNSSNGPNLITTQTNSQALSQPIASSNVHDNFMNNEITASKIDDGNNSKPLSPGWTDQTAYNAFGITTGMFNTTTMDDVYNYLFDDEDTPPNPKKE
How it was run: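 HepG2 cells transiently transfected with GAL4-UAS reporter units, stimulated with 3 nM 6-alpha-fluorotestosterone plus 1.5 nM norgestrel, dosed 24 h. Reporter mRNA by RT-PCR/capillary electrophoresis; gain-of-signal fit versus DMSO, background control.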

[8] = test system: turtle Androgen Receptor (AR), gene 101947425; test: ATG_trAR_XSP2: Attagene TRANS-FACTORIAL Multi-Species (XSP2) HepG2 Assay for turtle Androgen Receptor (AR) (AID 2283815)
Procedure: (§1) ATG_XSP2_multi-species_TRANS is a cell-based, multiplexed assay created by modifying the existing Attagene TRANS-FACTORIAL system to include a panel of nuclear receptors from some or all the following species: human (Homo sapiens), mouse (Mus musculus), frog (Xenopus laevis), zebrafish (Danio rerio), chicken (Gallus gallus), and turtle (Chrysemys picta). The […] format uses HepG2, a human liver cell line, with measurements taken at 24 hours after chemical dosing in a 24-well plate. Xsp2 included 3 nM 6-alpha-fluorotestosterone and 1.5 nM norgestrel to stimulate the androgen receptor.ATG_trAR_XSP2 is one of 29 assay components measured or calculated from the ATG_XSP2_multi-species_TRANS assay. It is designed to make measurements of mRNA induction, a form of inducible reporter, as detected with fluorescence intensity signals by Reverse transcription polymerase chain reaction (RT-PCR) and Capillary electrophoresis technology.The assay endpoint ATG_trAR_XSP2 was analyzed in the positive analysis fitting direction relative to DMSO as the negative control and baseline of activity. […] Furthermore, this assay endpoint can be referred to as a primary readout, because this assay has produced multiple assay endpoints where this one serves a reporter gene function. […]

[9] = test system: chicken Androgen Receptor (AR), gene 422165; test: ATG_chAR_XSP2: Attagene TRANS-FACTORIAL Multi-Species (XSP2) HepG2 Assay for chicken Androgen Receptor (AR) (AID 2283819);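 also: hits raise reporter mRNA above DMSO so potency is for activation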
Procedure: as §1, with “receptor.ATG_chAR_XSP2” for “receptor.ATG_trAR_XSP2”, “ATG_chAR_XSP2” for “ATG_trAR_XSP2”

[10] = ATG_M_19_XSP2: Attagene TRANS-FACTORIAL Multi-Species (XSP2) HepG2 Assay for M32 Transcription Factor (Internal Marker) (AID 2283822)
How it was run: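 Internal background marker in a multi-species nuclear receptor TRANS panel: transfected HepG2 cells exposed 24 h, with 3 nM 6-alpha-fluorotestosterone and 1.5 nM norgestrel present. Readout is RT-PCR of reporter transcripts resolved by capillary electrophoresis, gain-of-signal versus DMSO.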

Measured: AC50

COP(=S)(OC)Oc1ccc([N+](=O)[O-])c(C)c1
active: [1] 47.5 µM | [3] 38.3 µM | [4] 44.9 µM | [5] 50.4 µM | [6] 54.5 µM
inactive: [2]

C=C(C)CN(CC)c1c([N+](=O)[O-])cc(C(F)(F)F)cc1[N+](=O)[O-]
active: [3] 11 µM and 28.2 µM | [5] 6.84 µM and 32.4 µM | [6] 33.3 µM and 38 µM
inactive: [1] | [2] | [4]

CCN(CC)C(=O)C(C)Oc1cccc2ccccc12 (stereo not given)
inactive: [1] | [2] | [4] | [5]
active: [3] 7.35 µM | [6] 65.7 µM

COP(=S)(OC)SCn1nnc2ccccc2c1=O
inactive: [1] | [7] | [2] | [3] | [4] | [6]
active: [3] 21.7 µM | [5] 29.1 µM and 5.67 µM | [6] 132 µM

CC1(C)C(C=C(Cl)Cl)C1C(=O)OC(C#N)c1cccc(Oc2ccccc2)c1 (stereo not given)
inactive: [1] | [8] | [4]
active: [3] 22.8 µM | [5] 21.1 µM | [6] 100 µM

N#Cc1c[nH]cc1-c1cccc2c1OC(F)(F)O2
active: [2] 25.9 µM | [3] 1.68 µM and 2.04 µM | [4] 25.8 µM and 2.71 µM | [5] 4.14 µM | [6] 23.2 µM and 17.5 µM
inactive: [5]

CSC(=O)c1c(C(F)F)nc(C(F)(F)F)c(C(=O)SC)c1CC(C)C
active: [6] 15.7 µM
not listed: [1] | [8]
inactive: all other assays above

CC1(C)CCC(=Cc2ccc(Cl)cc2)C1(O)Cn1cncn1 (stereo not given)
active: [3] 27.6 µM | [6] 115 µM
not listed: [8] | [9]
inactive: all other assays above

Cc1c(COC(=O)[C@@H]2[C@H](/C=C(\Cl)C(F)(F)F)C2(C)C)cccc1-c1ccccc1
active: [3] 30.5 µM | [5] 49.3 µM | [6] 100 µM
not listed: [8] | [9]
inactive: all other assays above

CC(C)NC(=O)N1CC(=O)N(c2cc(Cl)cc(Cl)c2)C1=O
not listed: [1] | [8] | [9]
inactive: all other assays above

Source: PubChem BioAssay (EPA / NIEHS)
